Our source for the inhibition values is PubChem BioAssay.

Structures are written as SMILES. Unmarked numbers belong to inactive results. Activity calls are given as the source filed them. Rule as the data show it, unless noted: active = inhibition above about 25%; inactive = the rest.

As a reminder, the inhibition is the change of the read-out against control, counted positive when it falls.

Assay [1] deals with Nuclear receptor coactivator 1 (Homo sapiens) (UniProt Q15788). The assay is described as follows: SRC1 coactivator transcriptional activity inhibitors, confirmation, cell-based, luminescence, quadruplicate (AID 588820;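 active = mean inhibition above 46.68%, the untreated control wells mean plus 3 SD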;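 also: 0% = DMSO wells and 100% = gossypol 36 µM treated wells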). As to conditions: HEK293 GAL4-SRC1 luciferase reporter, at 3.6 µM, stronger effect = higher value.
Assay [2] in a line: VP16 transactivation inhibitors, counter-screen for SRC1 inhibitor project, cell-based, luminescence, high throughput (AID 588824). As to conditions: cell-based VP16 transactivation luciferase luminescence; at 3.6 µM; stronger effect = higher value.

Sequence of Nuclear receptor coactivator 1 (Homo sapiens) (Q15788 whole entry, looked up, the tested form may be a part): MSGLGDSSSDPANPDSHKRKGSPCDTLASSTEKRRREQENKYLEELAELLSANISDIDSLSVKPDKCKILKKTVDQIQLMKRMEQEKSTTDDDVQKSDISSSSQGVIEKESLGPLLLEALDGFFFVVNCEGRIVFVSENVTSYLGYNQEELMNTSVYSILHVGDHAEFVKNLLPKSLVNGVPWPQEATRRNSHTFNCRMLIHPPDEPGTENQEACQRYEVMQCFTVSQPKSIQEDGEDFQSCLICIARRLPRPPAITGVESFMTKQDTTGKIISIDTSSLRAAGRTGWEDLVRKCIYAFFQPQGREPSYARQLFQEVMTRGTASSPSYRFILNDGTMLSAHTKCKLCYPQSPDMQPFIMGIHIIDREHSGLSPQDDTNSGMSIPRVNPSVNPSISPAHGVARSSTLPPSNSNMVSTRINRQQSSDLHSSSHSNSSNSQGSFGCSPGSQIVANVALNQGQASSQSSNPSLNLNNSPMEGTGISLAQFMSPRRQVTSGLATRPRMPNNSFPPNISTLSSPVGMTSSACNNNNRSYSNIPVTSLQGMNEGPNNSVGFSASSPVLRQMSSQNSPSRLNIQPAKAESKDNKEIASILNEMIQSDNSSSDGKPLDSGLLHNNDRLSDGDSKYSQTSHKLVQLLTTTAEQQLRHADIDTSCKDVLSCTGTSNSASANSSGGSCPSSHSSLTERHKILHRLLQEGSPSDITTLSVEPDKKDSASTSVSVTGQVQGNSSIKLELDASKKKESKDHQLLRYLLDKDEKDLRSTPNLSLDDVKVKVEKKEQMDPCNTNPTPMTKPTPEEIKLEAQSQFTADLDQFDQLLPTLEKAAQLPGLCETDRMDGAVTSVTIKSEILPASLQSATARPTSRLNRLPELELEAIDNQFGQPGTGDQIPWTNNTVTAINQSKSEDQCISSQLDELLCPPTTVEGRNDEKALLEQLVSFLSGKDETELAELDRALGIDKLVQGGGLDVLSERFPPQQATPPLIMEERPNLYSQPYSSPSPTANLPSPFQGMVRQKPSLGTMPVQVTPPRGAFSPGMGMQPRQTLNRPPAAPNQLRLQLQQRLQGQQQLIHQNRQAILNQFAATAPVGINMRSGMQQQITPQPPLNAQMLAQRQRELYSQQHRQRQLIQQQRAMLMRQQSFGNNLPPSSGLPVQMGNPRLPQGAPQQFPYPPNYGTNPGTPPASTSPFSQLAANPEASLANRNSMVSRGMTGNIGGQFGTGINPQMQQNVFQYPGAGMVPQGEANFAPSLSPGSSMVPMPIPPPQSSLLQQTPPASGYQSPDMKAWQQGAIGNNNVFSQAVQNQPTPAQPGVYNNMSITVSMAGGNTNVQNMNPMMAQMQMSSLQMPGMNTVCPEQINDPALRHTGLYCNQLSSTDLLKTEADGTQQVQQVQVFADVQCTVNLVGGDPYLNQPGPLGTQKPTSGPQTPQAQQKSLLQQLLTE

In the case of `COc1ccc2c(C#N)c3ccccn3c2c1`, the inhibition in assay [1] is 37.4%; in assay [2], 7.81%.
Take `CC(=NCc1cccc(Cl)c1)c1nc(-c2ccco2)oc1O`: the inhibition in assay [1] was 4.53%; in assay [2], 45% (active).
On to `O=C(c1cc(COc2c(F)cccc2F)on1)N1CCC(c2ccncc2)CC1`, for which the inhibition in assay [1] was -8.98%; in assay [2], 19.7%.
Take `CCOC(=O)C1=C[C@@H](CC)N(S(=O)(=O)c2ccc([N+](=O)[O-])cc2)[C@H]1c1ccccc1`: the inhibition in assay [1] is -2.32%; in assay [2], -3.27%.
For `CCN(C(=O)C(C)OC(=O)CCCNC(=O)c1ccc(Cl)cc1)c1ccccc1` (stereo unspecified), the inhibition in assay [1] is -2.16%; in assay [2], -2.69%.
For the compound `CN(Cc1cccs1)C(=O)CN1CCN(S(=O)(=O)c2ccc3c(c2)OCCCO3)CC1`, the inhibition was -16.6% in assay [1] and -8.72% in assay [2].
For `Cc1cc(OCCCN2CCCC2)ccc1Cl`, in that order: -14.7% and -11.8%.
On the same counts, the results for `COc1ccc2c(c1)-c1c(ssc1=S)C(C)(C)N2C(=O)CSC1=NCCS1` are 24.9% and 12.4%.
On the same counts, the results for `COc1cc(C(=O)OCC(=O)NC(N)=O)cc(CN2C(=O)c3ccccc3C2=O)c1OC` are -10.9% and -8.55%.
As to `CCOc1cc(/C=N/Nc2nc3ccccc3[nH]2)cc(Br)c1OCC(=O)N(C)C`, the inhibition was -9.77% in assay [1] and -3.09% in assay [2].
For the compound `N#CC(C#N)=NNc1ccc2cn[nH]c2c1`, the inhibition was 14.6% in assay [1] and 31.6% (active) in assay [2].
On the same counts, the results for `COc1ccccc1CNC(=O)Cn1nnnc1CN(C)C(C)C` are -0.61% and 9.79%.
On the same counts, the results for `O=C1NC(=S)N/C1=C/c1ccc2c(c1)OCO2` are 10.2% and 16.3%.
On the same counts, the results for `COc1ccc(CCC(=O)Nc2ccc(Cl)c(S(=O)(=O)N3CCCC3)c2)cc1` are 12.1% and 27.8% (active).
For the compound `Cc1ccc(NC(=O)c2cc(=O)c3ccccc3o2)cc1S(=O)(=O)N1CCCCC1`, the inhibition in assay [1] is -9.96%; in assay [2] it was 7.05%.
For `CC(=O)c1ccc(S(=O)(=O)N2CCN(CCOc3ccc(Br)cc3)CC2)cc1`, the inhibition is 2.32% in assay [1] and 25.4% (active) in assay [2].
On the same counts, the results for `O=C(N[C@H]1c2ccccc2C[C@H]1O)[C@H]1O[C@@H](n2ccc(=O)[nH]c2=O)[C@H](O)[C@@H]1O` are -26.1% and -8.81%.
On the same counts, the results for `COc1ccc(CCN(C)C(=O)c2cc(S(=O)(=O)N3CCCCC3)ccc2Cl)cc1OC` are -9.24% and 8.04%.
With `CSC1=NCCCN1C(=O)c1c(-c2ccccc2Cl)noc1C`, the inhibition in assay [1] was 0.66%; in assay [2], -14.8%.
`COc1ccc(NC(=O)C2CCN(c3cnccn3)CC2)cc1Cl`: the results for the inhibition in assay [1] and in assay [2] were 1.5% and 1.48%, respectively.
As to `CCN1/C(=C2\C(=O)N(C)C(=S)N2c2ccccc2)C=Cc2ccccc21`, the inhibition in assay [1] was -4.3%; in assay [2] it was 2.2%.
On to `O=C(NCCS(=O)(=O)N1CCN(c2cccc(Cl)c2)CC1)C1CC1`, for which the inhibition is -3.41% in assay [1] and 18.9% in assay [2].
For `Cc1ccc(C(=O)Nc2c3c(nn2C(C)(C)C)CS(=O)(=O)C3)cc1[N+](=O)[O-]`, the inhibition in assay [1] was -11%; in assay [2] it was -9.8%.
With `Cc1ccc(S(=O)(=O)N(C)C)cc1NC(=O)COC(=O)CCC1CCCC1`, the inhibition was 8.06% in assay [1] and 5.41% in assay [2].
On the same counts, the results for `CCOC(=O)c1[nH]c(C)c(C(=O)OCc2ccc(C)cc2)c1C` are 4.43% and 5.19%.
As for `COc1cccc(NC(=O)CN(C)CC(=O)Nc2ccc(C)c([N+](=O)[O-])c2)c1`, the figures for the inhibition in assay [1] and in assay [2] were 28% and 27.2% (active), respectively.
For `O=C(NC1CC(=O)N(c2ccccc2)C1)C1CC1` (stereo unspecified), in that order: -3.45% and -9.3%.
As to `O=C(COc1ccc(F)cc1Cl)Nc1ccc(N2CCOCC2)cc1N1CCOCC1`, the inhibition in assay [1] was -16.6%; in assay [2], 2.25%.
On the same counts, the results for `CCn1cc(C(=O)NCC(OC)OC)c(=O)c2cc(S(=O)(=O)N(C)C3CCCCC3)ccc21` are 11.4% and 19.8%.
On the same counts, the results for `CCCCC(=O)Nc1cccn2ncnc12` are 24.7% and 14.8%.
Regarding `Cc1ccccc1N(C(=O)c1csnn1)C(C(=O)NC1CCCCC1)c1ccncc1` (stereo unspecified), the inhibition in assay [1] is -16%; in assay [2] it was -5.53%.
`Cn1c(O)c(N=NC(=N)N)c2ccccc21`: the inhibition was 5.65% in assay [1] and 11.6% in assay [2].
On the same counts, the results for `O=C(CSc1n[nH]c(-c2cccnc2)n1)Nc1ccc([N+](=O)[O-])cc1` are -26.9% and -8.24%.
